Experimental data taken from PubChem BioAssay (Tox21).
Results filed as inconclusive are left out. Activity calls are given as the source filed them. Calls follow the shape of the dose curve; as a rule, active = well fitted curve in the direction sought with a large enough effect in the repeat runs; inconclusive = weak or mixed curves; inactive = no such curve, though single readings can be large; an effect the other way counts as inactive or inconclusive.

Columns and labels:
[1] = qHTS RealTime-Glo MT Cell Viability Assay in HepG2 cells - 8 hour (AID 1224873); conditions: RealTime-Glo luminescence; series mostly up to 76.8 µM; also: nearly all actives have a fitted effect of over 55% in size; also: potency is read from the fitted curve at half-maximal effect
Method in brief: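 Real-time viability: cells seeded at 600 per well together with NanoLuc and cell-permeant prosubstrate, compounds added after 5 h incubation. Luminescence tracked at 0, 8, 16, 24, 32 and 40 h of exposure.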

[2] = qHTS RealTime-Glo MT Cell Viability Assay in HEK293 cells - 40 hour (AID 1224874); conditions: RealTime-Glo luminescence; max response: hits give low values; also: nearly all actives have a fitted effect of over 50% in size; also: potency is read from the fitted curve at half-maximal effect
Method in brief: (§1)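 Cells were seeded together with NanoLuc luciferase and a prosubstrate that viable cells reduce to a luciferase substrate. After a 5 h incubation at 37 C/5% CO2, compounds were added and luminescence was measured repeatedly during 40 h of treatment.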

[3] = A CellTox Green Cytotoxicity Assay to monitor cytotoxicity in HEK293 cells - 24 hour (AID 1224875); conditions: CellTox Green fluorescence; series mostly up to 76.8 µM; also: nearly all actives have a fitted effect of over 45% in size; also: potency is read from the fitted curve at half-maximal effect
Method in brief: (§2)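 Nonlytic real-time cytotoxicity: HEK293 + CellTox Green reagent plated, 5 h preincubation, pintool compound addition (23 nL in DMSO), 37 C for 40 h, fluorescence measured at successive time points.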

[4] = A CellTox Green Cytotoxicity Assay to monitor cytotoxicity in HepG2 cells - 40 hour (AID 1224879); conditions: CellTox Green fluorescence; series mostly up to 76.8 µM; also: nearly all actives have a fitted effect of over 40% in size; also: potency is read from the fitted curve at half-maximal effect
Method in brief: (§3)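 Read-out is fluorescence of a cyanine dye excluded from live cells that stains DNA of dead HepG2 cells, with signal proportional to cytotoxicity. Plates were read at 0, 8, 16, 24, 32 and 40 h after compound addition.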

[5] = qHTS RealTime-Glo MT Cell Viability Assay in HEK293 cells - 0 hour (AID 1224880); conditions: RealTime-Glo luminescence; series mostly up to 76.8 µM; also: nearly all actives have a fitted effect of over 45% in size; also: potency is read from the fitted curve at half-maximal effect
Method in brief: as §1

[6] = A CellTox Green Cytotoxicity Assay to monitor cytotoxicity in HepG2 cells - 0 hour (AID 1224882); conditions: CellTox Green fluorescence; series mostly up to 76.8 µM; also: nearly all actives have a fitted effect of over 35% in size
Method in brief: as §3

[7] = A CellTox Green Cytotoxicity Assay to monitor cytotoxicity in HepG2 cells - 32 hour (AID 1224883); conditions: CellTox Green fluorescence; series mostly up to 76.8 µM; also: nearly all actives have a fitted effect of over 50% in size; also: potency is read from the fitted curve at half-maximal effect
Method in brief: as §3

[8] = A CellTox Green Cytotoxicity Assay to monitor cytotoxicity in HEK293 cells - 8 hour (AID 1224884); conditions: CellTox Green fluorescence; series mostly up to 76.8 µM; also: nearly all actives have a fitted effect of over 35% in size
Method in brief: as §2

[9] = qHTS RealTime-Glo MT Cell Viability Assay in HEK293 cells - 24 hour (AID 1224886); conditions: RealTime-Glo luminescence; series mostly up to 76.8 µM; also: nearly all actives have a fitted effect of over 50% in size; also: potency is read from the fitted curve at half-maximal effect
Method in brief: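 HEK293 cells were seeded at 600 cells/well together with NanoLuc luciferase and cell-permeant prosubstrate, preincubated 5 h at 37 C/5% CO2, then given compound in DMSO by pintool. Luminescence from viable-cell prosubstrate reduction was read repeatedly over 40 h.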

[10] = A CellTox Green Cytotoxicity Assay to monitor cytotoxicity in HEK293 cells - 16 hour (AID 1224888); conditions: CellTox Green fluorescence; series mostly up to 76.8 µM; also: nearly all actives have a fitted effect of over 35% in size; also: potency is read from the fitted curve at half-maximal effect
Method in brief: as §2

[11] = A CellTox Green Cytotoxicity Assay to monitor cytotoxicity in HepG2 cells - 16 hour (AID 1224876); conditions: CellTox Green fluorescence; series mostly up to 76.8 µM; also: nearly all actives have a fitted effect of over 45% in size; also: potency is read from the fitted curve at half-maximal effect
Method in brief: as §3

[12] = qHTS RealTime-Glo MT Cell Viability Assay in HepG2 cells - 32 hour (AID 1224877); conditions: RealTime-Glo luminescence; series mostly up to 76.8 µM; also: nearly all actives have a fitted effect of over 55% in size; also: potency is read from the fitted curve at half-maximal effect
Method in brief: (§4)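 HepG2 cells were seeded at 600 cells/well together with NanoLuc luciferase and a cell-permeant prosubstrate, preincubated 5 h at 37 C/5% CO2, then pin-dosed with compounds in DMSO. Nonlytic luminescence from viable cells was read at each time point.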

[13] = A CellTox Green Cytotoxicity Assay to monitor cytotoxicity in HEK293 cells - 32 hour (AID 1224881); conditions: CellTox Green fluorescence; series mostly up to 76.8 µM; also: nearly all actives have a fitted effect of over 40% in size
Method in brief: as §2

[14] = qHTS RealTime-Glo MT Cell Viability Assay in HepG2 cells - 16 hour (AID 1224885); conditions: RealTime-Glo luminescence; series mostly up to 76.8 µM; also: nearly all actives have a fitted effect of over 50% in size
Method in brief: as §4

[15] = qHTS RealTime-Glo MT Cell Viability Assay in HepG2 cells - 0 hour (AID 1224889); conditions: RealTime-Glo luminescence; series mostly up to 76.8 µM; also: nearly all actives have a fitted effect of over 50% in size; also: potency is read from the fitted curve at half-maximal effect
Method in brief: as §4

[16] = A CellTox Green Cytotoxicity Assay to monitor cytotoxicity in HepG2 cells - 8 hour (AID 1224890); conditions: CellTox Green fluorescence; series mostly up to 76.8 µM; also: nearly all actives have a fitted effect of over 45% in size; also: potency is read from the fitted curve at half-maximal effect
Method in brief: as §3

[17] = A CellTox Green Cytotoxicity Assay to monitor cytotoxicity in HepG2 cells - 24 hour (AID 1224878); conditions: CellTox Green fluorescence; series mostly up to 76.8 µM; also: nearly all actives have a fitted effect of over 45% in size; also: potency is read from the fitted curve at half-maximal effect
Method in brief: as §3

[18] = qHTS assay to identify small molecule antagonists of the estrogen receptor alpha (ER-alpha) signaling pathway using the BG1 cell line in the presence of 0.1 nM 17-beta-estradiol - cell viability counter screen (AID 1259241); conditions: VM7Luc4E2 (BG1) viability, CellTiter-Fluor protease, 22 h, 0.1 nM estradiol agonist added; series mostly up to 92.4 µM; also: nearly all actives have a fitted effect of over 40% in size; also: potency is read from the fitted curve at half-maximal effect
Method in brief: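 Live-cell protease activity (CellTiter-Fluor fluorescence, 30 min) was read in the same wells after VM7Luc4E2 cells had been exposed to compounds with 0.1 nM 17beta-estradiol for 22 hr at 37C.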

[19] = qHTS RealTime-Glo MT Cell Viability Assay in HEK293 cells - 8 hour (AID 1224887); conditions: RealTime-Glo luminescence; series mostly up to 76.8 µM; also: nearly all actives have a fitted effect of over 50% in size; also: potency is read from the fitted curve at half-maximal effect
Method in brief: as §1
% is scaled to controls: 0 for no effect and ±100 for the full control effect.

FC(F)C(F)(F)OCC(Cn1cncn1)c1ccc(Cl)cc1Cl (stereo not drawn)
active: Potency [1] 54.6 µM | Potency [2] 21.7 µM | Potency [4] 48.7 µM | Potency [7] 48.7 µM | Potency [9] 21.7 µM
inactive: Potency [3] | Potency [5] | Potency [6] | Potency [8] | Potency [10]

O=C1C[C@@H]2OCC=C3CN4CC[C@]56c7ccccc7N1[C@H]5[C@H]2[C@H]3C[C@H]46
inactive: Potency [1] | Potency [3] | Potency [11] | Potency [12] | Potency [4] | Potency [5] | Potency [13] | Potency [6] | Potency [7] | Potency [8] | Potency [14] | Potency [10] | Potency [15] | Potency [16]

Oc1ccc([C@H]2CNCc3c2ccc(O)c3O)cc1O
active: Potency [3] 26.8 µM | Potency [11] 23.9 µM | Potency [17] 26.8 µM | Potency [4] 26.8 µM | Potency [7] 26.8 µM | Potency [10] 26.8 µM | Potency [16] 26.8 µM
inactive: max response [2] -21.9% | Potency [12] | Potency [5] | Potency [9] | Potency [15]

Nc1ccc(N=Nc2ccccc2)cc1
inactive: Potency [3] | Potency [11] | Potency [12] | Potency [17] | Potency [5] | Potency [13] | Potency [6] | Potency [8] | Potency [10] | Potency [15] | Potency [16]

CC(C)(C)c1ccc(OP(=O)(Oc2ccccc2)Oc2ccccc2)cc1
inactive: Potency [1] | Potency [3] | Potency [11] | Potency [12] | Potency [17] | Potency [4] | Potency [5] | Potency [13] | Potency [6] | Potency [7] | Potency [8] | Potency [14] | Potency [16] | Potency [18]

COP(=O)(OC)O/C(=C\Cl)c1cc(Cl)c(Cl)cc1Cl
inactive: max response [2] 0.507% | Potency [3] | Potency [11] | Potency [5] | Potency [13] | Potency [6] | Potency [8] | Potency [9] | Potency [19] | Potency [16] | Potency [18]

CN1CCc2cc(Cl)c(O)cc2[C@H]2c3ccccc3CC[C@@H]21
inactive: Potency [1] | Potency [3] | Potency [11] | Potency [12] | Potency [4] | Potency [5] | Potency [13] | Potency [6] | Potency [7] | Potency [14] | Potency [19] | Potency [10] | Potency [15] | Potency [16]

O=S(=O)(NS(=O)(=O)C(F)(F)F)C(F)(F)F
inactive: Potency [1] | Potency [3] | Potency [12] | Potency [5] | Potency [13] | Potency [6] | Potency [8] | Potency [14] | Potency [19] | Potency [10] | Potency [15] | Potency [16] | Potency [18]
active: Potency [2] 1.94 µM | Potency [17] 48.9 µM | Potency [4] 48.9 µM | Potency [7] 48.9 µM | Potency [9] 1.23 µM

CN(C)c1ccc(N)cc1
active: Potency [2] 47.8 µM | Potency [9] 42.6 µM | Potency [19] 24 µM | Potency [18] 47.4 µM
inactive: Potency [3] | Potency [11] | Potency [12] | Potency [17] | Potency [4] | Potency [5] | Potency [6] | Potency [7] | Potency [8] | Potency [10] | Potency [15] | Potency [16]

CCOP(=S)(NC(C)C)Oc1ccccc1C(=O)OC(C)C (stereo not drawn)
inactive: Potency [1] | Potency [3] | Potency [11] | Potency [17] | Potency [13] | Potency [6] | Potency [7] | Potency [10] | Potency [15] | Potency [16] | Potency [18]
active: Potency [2] 43.6 µM | Potency [4] 38.9 µM

[Cl-].[Cl-].[Sn+2]
inactive: Potency [1] | Potency [3] | Potency [11] | Potency [12] | Potency [17] | Potency [4] | Potency [5] | Potency [13] | Potency [6] | Potency [7] | Potency [14] | Potency [9] | Potency [19] | Potency [15] | Potency [16]

C[C@]12Cc3cn[nH]c3C[C@@H]1CC[C@@H]1[C@@H]2CC[C@@]2(C)[C@H]1CC[C@]2(C)O
inactive: Potency [1] | Potency [3] | Potency [11] | Potency [12] | Potency [5] | Potency [13] | Potency [6] | Potency [8] | Potency [14] | Potency [19] | Potency [10] | Potency [15] | Potency [16]

Nc1nc(N)nc(Cl)n1
inactive: Potency [1] | max response [2] 1.73% | Potency [3] | Potency [17] | Potency [4] | Potency [5] | Potency [13] | Potency [6] | Potency [8] | Potency [14] | Potency [9] | Potency [19] | Potency [10] | Potency [15] | Potency [16]

CCNc1nc(NC(C)C(C)C)nc(SC)n1 (stereo not drawn)
inactive: Potency [1] | Potency [3] | Potency [11] | Potency [17] | Potency [4] | Potency [5] | Potency [13] | Potency [6] | Potency [7] | Potency [8] | Potency [14] | Potency [9] | Potency [19] | Potency [15] | Potency [16] | Potency [18]

COC(=O)N(OC)c1ccccc1COc1ccn(-c2ccc(Cl)cc2)n1
inactive: Potency [3] | Potency [12] | Potency [4] | Potency [5] | Potency [13] | Potency [6] | Potency [7] | Potency [8] | Potency [14] | Potency [10] | Potency [15] | Potency [16]
active: Potency [2] 13.8 µM

Cc1c([N+](=O)[O-])c(C)c([N+](=O)[O-])c(C(C)(C)C)c1[N+](=O)[O-]
inactive: Potency [1] | max response [2] -20% | Potency [3] | Potency [12] | Potency [17] | Potency [4] | Potency [5] | Potency [13] | Potency [6] | Potency [8] | Potency [14] | Potency [9] | Potency [19] | Potency [10] | Potency [15] | Potency [16] | Potency [18]

N#CC(C#N)=NNc1cccc(Cl)c1
inactive: Potency [1] | Potency [3] | Potency [13] | Potency [6] | Potency [8] | Potency [19] | Potency [16]
active: Potency [2] 5.49 µM | Potency [12] 21.9 µM | Potency [17] 24.5 µM | Potency [4] 12.3 µM | Potency [5] 38.9 µM | Potency [7] 13.8 µM | Potency [9] 5.49 µM | Potency [15] 24.5 µM | Potency [18] 12.2 µM
